Among all 39,000 compounds or so, about 3,300 (8.5%) were called active. What follows is part of a selection rich in actives, with near analogues and random picks from the rest.
System: HepG2
Assay: cytotoxicity call (relative viability < 0.9)
Conditions: 10 µM

SMILES | cytotoxicity call
O=S1(=O)CO[C@@H](c2ccccc2)CN1 | inactive
O=C(O)c1ccc(O)c(O)c1 | inactive
C=CC[C@H](CC(=O)N[C@@H](CO)Cc1ccccc1)C(=O)N[C@@H](COC(=O)[C@@H](CC=C)Cc1ccc(F)cc1)Cc1c[nH]c2ccccc12 | inactive
CN1CCN(C(=O)C[C@@H]2CC[C@@H]3[C@H](COC[C@H](O)CN3C(=O)Nc3cc(Cl)cc(Cl)c3)O2)CC1 | inactive
C=CC[C@@H](CC(=O)N[C@@H](CO)Cc1ccccc1)C(=O)NCCOC(=O)[C@H](CC=C)CC(=O)OC(C)(C)C | inactive
C[C@@H]1CN([C@H](C)CO)C(=O)Cc2cc(NC(=O)Nc3ccc(C(F)(F)F)cc3)ccc2O[C@H]1CN(C)Cc1ccccc1 | active
Cc1noc(C)c1NC(=O)Nc1cccc2c1O[C@H](CN(C)C(=O)Nc1ccc(C(F)(F)F)cc1)[C@@H](C)CN([C@@H](C)CO)C2=O | inactive
C[C@H]1CCCCO[C@H](CN(C)S(=O)(=O)c2ccccc2)[C@@H](C)CN([C@@H](C)CO)C(=O)c2cc(NC(=O)Nc3ccc4c(c3)OCO4)ccc2O1 | active
C[C@H](CO)N1C[C@H](C)[C@H](CN(C)Cc2ccc(Cl)c(Cl)c2)Oc2c(NS(=O)(=O)c3cccs3)cccc2C1=O | inactive
COCCOC(=O)N1C(=O)[C@@]2(c3cc(C#CC4(O)CCCCCC4)ccc31)[C@H](C(=O)N1CCN(c3ncccn3)CC1)[C@H]1C(=O)O[C@H](c3ccccc3)[C@H](c3ccccc3)N1[C@@H]2c1ccc(OCCO)cc1 | inactive
C[C@H](CO)N1C[C@H](C)[C@@H](CN(C)Cc2ccc(Oc3ccccc3)cc2)Oc2ccc(NC(=O)Nc3ccc4c(c3)OCO4)cc2C1=O | inactive
OCc1cc(O)c2c(O)c3c(O)cccc3c(O[C@@H]3O[C@H](CO)[C@@H](O)[C@H](O)[C@H]3O)c2c1 | active
C[C@H](CO)N1C[C@H](C)[C@@H](CN(C)S(=O)(=O)c2ccccc2C#N)OCc2cnnn2CCCC1=O | inactive
C[C@H]1CN([C@@H](C)CO)S(=O)(=O)c2ccc(-c3cncnc3)cc2O[C@H]1CN(C)C(=O)Cc1ccncc1 | inactive
COc1ccc(Oc2cc(NCCC(F)(F)F)c3ncc(-c4ccc(C(=O)NC5CC5)c(C)c4)n3n2)c(F)c1F | inactive
Cc1noc(C)c1S(=O)(=O)Nc1ccc2c(c1)C(=O)N([C@@H](C)CO)C[C@@H](C)[C@@H](CN(C)Cc1ccccc1)OCCCC[C@H](C)O2 | inactive
O=C(C[C@H]1C[C@H]2c3cc(NS(=O)(=O)c4ccc(F)cc4)ccc3O[C@H]2[C@@H](CO)O1)NCc1cccnc1 | inactive
C[C@@]1(NC(=O)Cc2ccc(S(=O)(=O)N3CCOCC3)s2)CCS(=O)(=O)C1 | inactive
C[C@@H]1CCCCO[C@H](CN(C)CC2CCCCC2)[C@H](C)CN([C@H](C)CO)C(=O)c2cc(NC(=O)c3ccncc3)ccc2O1 | inactive
COc1ccc(S(=O)(=O)N(C)C[C@H]2OCCCC[C@@H](C)Oc3ccc(NS(C)(=O)=O)cc3C(=O)N([C@H](C)CO)C[C@@H]2C)cc1 | inactive
O=C(O)CNC(=O)C1CCC1 | inactive
O=C(C[C@@H]1C[C@H]2c3cc(NC(=O)c4ccc5c(c4)OCO5)ccc3O[C@H]2[C@@H](CO)O1)NCc1ccc(Oc2ccccc2)cc1 | inactive

SMILES | cytotoxicity call
CCOc1ccc(NC(C)=O)cc1 | inactive
Cc1noc(C)c1NC(=O)N(C)C[C@H]1Oc2ccc(NC(=O)c3ccncc3)cc2C(=O)N([C@H](C)CO)C[C@@H]1C | active
N[C@@H](Cc1cc(I)c(Oc2ccc(O)c(I)c2)c(I)c1)C(=O)O | inactive
CC(C)CC#Cc1ccc2c(c1)O[C@@H](CN(C)C(=O)Cc1ccncc1)[C@@H](C)CN([C@H](C)CO)S2(=O)=O | inactive
C[C@@H]1CN([C@@H](C)CO)C(=O)Cc2cc(NC(=O)C3CCCCC3)ccc2O[C@@H]1CN(C)S(=O)(=O)c1cn(C)cn1 | inactive
C[C@@H]1CCCCO[C@@H](CN(C)C(=O)Nc2ccc(C(F)(F)F)cc2)[C@H](C)CN([C@H](C)CO)C(=O)c2cc(NC(=O)NC3CCCCC3)ccc2O1 | active
CC(C)NC(=O)N(C)C[C@@H]1Oc2ccc(NC(=O)Cn3cnnn3)cc2C(=O)N([C@H](C)CO)C[C@H]1C | inactive
COc1ccc(CN(C)C[C@H]2OCCCC[C@@H](C)Oc3ccc(NC(=O)Nc4ccc(C(F)(F)F)cc4)cc3C(=O)N([C@H](C)CO)C[C@@H]2C)cc1 | active
C[C@@H]1CCCCO[C@@H](CN(C)Cc2ccc(C(F)(F)F)cc2)[C@@H](C)CN([C@@H](C)CO)C(=O)c2cc(NC(=O)Nc3ccc(C(F)(F)F)cc3)ccc2O1 | inactive
C[C@@H]1CCCCO[C@@H](CN(C)C(=O)Nc2cccc3ccccc23)[C@@H](C)CN([C@H](C)CO)C(=O)c2cc(NS(C)(=O)=O)ccc2O1 | inactive
C[C@@H]1CN([C@H](C)CO)C(=O)Cc2cc(NC(=O)Nc3ccc(C(F)(F)F)cc3)ccc2O[C@H]1CN(C)Cc1ccc(-c2ccccc2)cc1 | active
C[C@H]1CN([C@@H](C)CO)C(=O)c2cccc(NC(=O)CCCCCC(=O)Nc3ccccc3N)c2O[C@H]1CN(C)CC1CCCCC1 | inactive
C[C@H]1CN([C@@H](C)CO)C(=O)c2cc(NC(=O)Nc3cccc4ccccc34)ccc2O[C@H]1CN(C)S(=O)(=O)c1ccccc1 | inactive
C#CC1(O)CCC2C3CCc4cc(OC5CCCC5)ccc4C3CCC21C (stereo unspecified) | inactive
COc1ccc(NC(=O)N(C)C[C@@H]2OCCCC[C@@H](C)Oc3ccc(NS(=O)(=O)c4ccccc4)cc3C(=O)N([C@H](C)CO)C[C@H]2C)cc1 | inactive
C[C@H](CO)N1C[C@H](C)[C@H](CN(C)Cc2ccc(Cl)c(Cl)c2)Oc2ccc(NC(=O)Nc3ccccc3)cc2CC1=O | active
O=c1c(O)cccc2cc(O)c(O)c(O)c12 | inactive
O=C(Nc1ncc(SCCN2CCCC2)s1)[C@]1(c2ccc(S(=O)(=O)C3CC3)cc2)C[C@H]1C1CCCCC1 | active
COCc1nc(C)c(CN)s1 | inactive
Clc1ccc(COC(Cn2ccnc2)c2ccc(Cl)cc2Cl)c(Cl)c1.O=[N+]([O-])O (stereo unspecified) | inactive
COC(=O)CNC(=O)c1ccc(F)cc1 | inactive
N[C@@H](CN1C=CC(=O)C(=O)C1)C(=O)O | inactive

SMILES | cytotoxicity call
C[C@H]1CN([C@@H](C)CO)S(=O)(=O)c2ccc(-c3ccc(C(=O)N(C)C)cc3)cc2O[C@@H]1CN(C)C(=O)C1CCOCC1 | inactive
CC(C)N1C[C@H](C)[C@@H](CN(C)Cc2ccc(Oc3ccccc3)cc2)Oc2c(NC(=O)c3ccccn3)cccc2C1=O | inactive
O=C(O)[C@@H](O)Cc1ccc(O)c(O)c1 | inactive
COc1ccc(C(=O)Nc2ccc(CN3C(=O)[C@]4(O[C@H](CC(=O)N5Cc6ccccc6C[C@H]5CO)[C@@H]([Si](C)(C)c5ccc(OC)cc5)[C@@H]4C)c4ccccc43)cc2)cc1 | active
COc1ccc(/C=C/CN2CCC(C(=O)N[C@@H](c3ccc(-c4ccccc4)cc3)c3cnccn3)CC2)cc1 | active
NC(=O)NS(=O)(=O)c1ccc(N)cc1 | inactive
Cc1noc(C)c1S(=O)(=O)Nc1cccc2c1O[C@H](CN(C)C(=O)NC1CCCCC1)[C@H](C)CN([C@H](C)CO)C2=O | inactive
C[C@@H]1CN([C@@H](C)CO)C(=O)c2cc(NC(=O)Cc3cn(C)c4ccccc34)ccc2O[C@H]1CN(C)CC1CCCCC1 | inactive
C[C@H]1CN([C@@H](C)CO)C(=O)c2cccc(NS(=O)(=O)c3ccc(Cl)cc3)c2O[C@@H]1CN(C)Cc1ccc(Cl)c(Cl)c1 | active
C[N+](C)(C)CCCC[C@@H]1NC(=O)[C@@H]2C[C@H](C(=O)NCCCCCCNC(=O)CS)[C@H](c3ccc(O)cc3)N2C1=O | inactive
C[C@@H]1CN([C@H](C)CO)C(=O)c2cc(C3=CCCC3)cnc2O[C@H]1CN(C)S(=O)(=O)c1cn(C)cn1 | inactive
C[C@H](CO)N1C[C@H](C)[C@H](CN(C)S(=O)(=O)c2ccc(Cl)cc2)OCCCC[C@H](C)Oc2ccc(NC(=O)c3ccccc3)cc2C1=O | inactive
C[C@@H]1CN([C@@H](C)CO)C(=O)c2cc(NC(=O)NC3CCCCC3)ccc2O[C@@H]1CN(C)Cc1ccc(Oc2ccccc2)cc1 | active
Cc1ccc2nc(CN)[nH]c2c1 | inactive
COc1ccc(S(=O)(=O)N(C)C[C@@H]2OCCCC[C@H](C)Oc3ccc(NC(=O)Nc4c(C)noc4C)cc3C(=O)N([C@@H](C)CO)C[C@@H]2C)cc1 | inactive
Cc1noc(C)c1S(=O)(=O)N(C)C[C@@H]1OCc2cnnn2CCCC(=O)N([C@@H](C)CO)C[C@H]1C | inactive
C[C@@H]1CN([C@@H](C)CO)C(=O)Cc2cc(NC(=O)Nc3ccc(C(F)(F)F)cc3)ccc2O[C@@H]1CN(C)C(=O)Nc1ccccc1 | active
C[C@@H]1CN([C@@H](C)CO)S(=O)(=O)c2ccc(C3=CCCCC3)cc2O[C@@H]1CN(C)Cc1cncnc1 | inactive
C[C@@H]1CCCCO[C@@H](CN(C)S(=O)(=O)c2cn(C)cn2)[C@H](C)CN([C@H](C)CO)C(=O)c2cc(N(C)C)ccc2O1 | inactive
COC(=O)c1c(CC[C@@H](CO)NC(=O)N[C@H](Cn2cc(C3(O)CCCCC3)nn2)C(C)C)oc(C(C)=O)c1C(=O)OC | inactive
COCC#Cc1cnc2c(c1)C(=O)N([C@H](C)CO)C[C@@H](C)[C@@H](CN(C)S(=O)(=O)c1ccccc1)O2 | inactive
C[C@@H]1CCCCO[C@@H](CN(C)C(=O)Nc2ccc(C(F)(F)F)cc2)[C@H](C)CN([C@H](C)CO)C(=O)c2cc(NS(C)(=O)=O)ccc2O1 | inactive

Source: the antibiotic and cytotoxicity screens of Wong et al. (2023)
